This is a sample that favours compounds with a hit; in the whole collection about 14% have one here.
Shiga toxin inh – A qHTS for Small Molecule Inhibitors of Shiga Toxin | Vero cells, Shiga toxin protein synthesis inhibition reporter | inhibition, % at 38.7 µM | hit rate 9.2% among 290,000; in the data active means inhibition mostly above about 28%, no sharp cut-off; inactive means mostly below about 43%; further: 0% is about no effect
CHX counter – Cycloheximide Counterscreen for Small Molecule Inhibitors of Shiga Toxin | AID 2314, 2010 | cell reporter, cycloheximide protein synthesis inhibition counterscreen | hit rate 12% among 300,000 | max response, %; in the data active means max response mostly above about 13%, no sharp cut-off; inactive means mostly below about 14%; further: read at 38.3 µM for the half of the compounds with a filed dose; 0% is about no effect
NS1 inh – qHTS Assay for Inhibitors of Influenza NS1 Protein Function; Potency, µM (highest dose often 46.1 µM), without a hit: at the top dose activity, positive = more growth; hit rate 0.4% among 270,000; AID 2326, 2010; calls by dose curve; further: potency means the concentration at half of the fitted maximal effect; actives are rising curves; nearly all actives have a fitted effect of over 50% in size
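Read-out: OD600 growth recovery of NS1-expressing budding yeast. Cells grown overnight at 30C in -URA glucose medium, washed, resuspended and diluted 1:100 in 2% galactose assay medium, pH 6.0. Same strain lacking NS1 served as positive control.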
FBPA Giardia inh – qHTS Assay for Inhibitors of Fructose-1,6-bisphosphate Aldolase from Giardia Lamblia | A8B2U2 | Potency, µM (series often up to 59.6 µM), without a hit: at the top dose activity, negative = inhibition, hits mostly inhibitors | purified Giardia FBPA | hit rate 0.71% among 290,000; further: potency means the concentration at half of the fitted maximal effect; on the % scale 0 is the no-effect control and ±100 the full control effect; nearly all actives have a fitted effect of over 55% in size
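40 nM FBPA preincubated 10 min at RT with compound (up to 57.5 uM final), then substrate plus GAPDH/TPI/NAD/arsenate coupling and diaphorase/resazurin added. Fluorescence read after 20 min at RT, 525/598 nm.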
LmPK inh – qHTS Assay for Inhibitors of Leishmania Mexicana Pyruvate Kinase (LmPK) | Potency, µM (series often up to 57.5 µM), for inactives: at the top dose activity change, negative = inhibition, hits mostly inhibitors | hit rate 0.37% among 290,000 | AID 1721, 2009 | purified LmPK, Kinase-Glo ATP luminescence, 1 h | Q27686; further: potency means the concentration at half of the fitted maximal effect; on the % scale 0 is the no-effect control and ±100 the full control effect
Target sequence (Q27686 whole entry, looked up): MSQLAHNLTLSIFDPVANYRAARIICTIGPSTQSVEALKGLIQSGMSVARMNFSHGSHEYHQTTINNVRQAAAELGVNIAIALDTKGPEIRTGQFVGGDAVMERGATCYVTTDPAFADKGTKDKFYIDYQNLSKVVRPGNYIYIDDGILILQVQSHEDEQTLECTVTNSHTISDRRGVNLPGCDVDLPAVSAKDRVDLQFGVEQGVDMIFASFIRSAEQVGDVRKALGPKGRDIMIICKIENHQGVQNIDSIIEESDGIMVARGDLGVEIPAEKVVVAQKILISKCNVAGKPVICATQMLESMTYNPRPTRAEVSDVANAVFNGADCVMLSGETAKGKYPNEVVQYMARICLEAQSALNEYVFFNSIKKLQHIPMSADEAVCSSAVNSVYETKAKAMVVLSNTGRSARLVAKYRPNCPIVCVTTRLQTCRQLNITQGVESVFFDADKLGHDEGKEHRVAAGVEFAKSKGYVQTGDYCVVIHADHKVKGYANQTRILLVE
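Pyruvate kinase activity monitored as ATP production (luciferase luminescence). Conditions: 0.1 nM enzyme, 0.5 mM PEP, 0.1 mM ADP, 1 h, RT; normalized against uninhibited and no-enzyme wells.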
* = called active by the depositor; [ ] = remark or other dose. Unless noted, the call rests on the fitted dose curve; in most records, active means well fitted curve in the direction sought with a large enough effect; inconclusive means small, poorly fitted or top-dose-only effect, or another doubt; inactive means no such curve, though single readings can be large; an effect the other way counts as inactive or inconclusive.

Screening Cc1ccc(CNc2oc(-c3cccs3)nc2C#N)cc1 returned Shiga toxin inh 17, CHX counter 20, NS1 inh -94%, FBPA Giardia inh 1% and LmPK inh -2%.
Screening COc1ccccc1/C=C(\NC(=O)c1ccc(OC)c(OC)c1)C(=O)Nc1cccc([N+](=O)[O-])c1 returned Shiga toxin inh -10, CHX counter 1, NS1 inh inconclusive, FBPA Giardia inh 0% and LmPK inh 3%.
Screening COc1ccc(CCNC(=O)CN(c2ccc(OC)c(OC)c2)S(=O)(=O)c2ccccc2)cc1OC returned Shiga toxin inh 29, CHX counter -1, NS1 inh 12% and LmPK inh -6%.
Screening COc1ccccc1Nc1nc(-c2cccs2)cs1 returned Shiga toxin inh 77*, CHX counter 37*, NS1 inh -26%, FBPA Giardia inh -10% and LmPK inh -13%.
For O=C(O)c1ccc2c(c1)C(=O)N([C@H](Cc1ccccc1)C(=O)O)C2=O the results were Shiga toxin inh -2, CHX counter 0 and FBPA Giardia inh 4%.
Cc1ccc(C2C(C(=O)c3ccco3)=C(O)C(=O)N2c2nnc(C)s2)cc1 (stereo not drawn) was read as Shiga toxin inh 17, CHX counter 1, NS1 inh 11%, FBPA Giardia inh -23% and LmPK inh -5%.
Screening Clc1ccc(OCc2nnc3n2CCCCC3)c(Cl)c1 returned Shiga toxin inh 56*, CHX counter 28*, NS1 inh 1%, FBPA Giardia inh -5% and LmPK inh 7%.
`Cc1onc(-c2ccccc2Cl)c1C(=O)Nc1cccnc1` gave Shiga toxin inh 23, CHX counter 3, NS1 inh -1%, FBPA Giardia inh -18% and LmPK inh 2%.
`O=C(CCN1C(=O)[C@@H]2Cc3ccccc3CN2C1=O)N[C@@H](Cc1ccccc1)C(=O)O` gave Shiga toxin inh 1, CHX counter 1, NS1 inh 9%, FBPA Giardia inh 6% and LmPK inh -1%.
Screening Cc1cc(Oc2ccc(=O)[nH]n2)nc(Cl)n1 returned Shiga toxin inh 47*, CHX counter 35*, NS1 inh -1%, FBPA Giardia inh 4% and LmPK inh -1%.
C=Cc1ccc([C@H]2N[C@@H](C(=O)O)CC[C@@H]2C)cc1 was read as FBPA Giardia inh 1%[12.9 µM].
Screening C=CCNC(=O)/C(C#N)=C/c1ccc(SC)cc1 returned Shiga toxin inh 81*, CHX counter 52*, FBPA Giardia inh 2% and LmPK inh 3%.
For CCN(CC(=O)Nc1c(F)cccc1F)C(=O)c1ccc(Cl)c(S(=O)(=O)N2CCCCC2)c1 the results were Shiga toxin inh -1, CHX counter -3, NS1 inh -6% and LmPK inh 0%.
`Cc1n[nH]c(C)c1S(=O)(=O)N1CCc2ccccc2C1` gave Shiga toxin inh 5, CHX counter -6, NS1 inh 3% and LmPK inh 4%.
For COc1ccc(NC(=O)c2sc(SCc3ccccc3)nc2N)cc1 the results were Shiga toxin inh 24, CHX counter 22*, NS1 inh 13%, FBPA Giardia inh 4% and LmPK inh 4%.
`Cn1c(CN2CCOCC2)nc2cc(NC(=O)c3ccccc3Cl)ccc21` gave Shiga toxin inh -3, CHX counter -3, NS1 inh 10%, FBPA Giardia inh 0% and LmPK inh 4%.
For O=C(Nc1ccc(Oc2cccnc2)cc1)c1cccc([N+](=O)[O-])c1 the results were Shiga toxin inh 44*, CHX counter 16*, NS1 inh -7%, FBPA Giardia inh -24% and LmPK inh -11%.
For CC(C)c1ccc(C(=O)Nc2ccc(CN3CCOCC3)cc2)cc1 the results were Shiga toxin inh 55*, CHX counter 23*, NS1 inh -5%, FBPA Giardia inh 10% and LmPK inh 3%.
`O=C(N/N=C/c1ccc2c(c1)OCO2)C(O)c1ccccc1` (stereo not drawn) gave Shiga toxin inh 54*, CHX counter 59*, NS1 inh 12%, FBPA Giardia inh 2% and LmPK inh -6%.
For CN(C)c1ccc(NC(=O)c2cccc(C(=O)Nc3ccc(N(C)C)cc3)n2)cc1 the results were Shiga toxin inh active, CHX counter 49*, NS1 inh 16%, FBPA Giardia inh -29% and LmPK inh -24%.
COCCNc1ncnc2ccc(-c3ccccc3C(F)(F)F)cc12 was read as FBPA Giardia inh -8%.
CCCc1nnc(SCC(=O)Nc2ccccc2Cl)n1CC1CCCO1 (stereo not drawn) was read as Shiga toxin inh -4, CHX counter -4, NS1 inh 2%, FBPA Giardia inh 4% and LmPK inh -1%.
`C/C(=N\Nc1cc(C)nc(-c2ccccc2O)n1)c1ccccc1O` gave Shiga toxin inh 5, CHX counter 9, NS1 inh 2%, FBPA Giardia inh -8% and LmPK inh 1%.
`CNC(=O)c1csc(-c2cccs2)n1` gave Shiga toxin inh 64, CHX counter 21, FBPA Giardia inh 1% and LmPK inh -4%.
For COc1ccc(-c2nnn(CC(=O)N(CC(=O)NC3CCCC3)c3ccccc3F)n2)cc1OC the results were Shiga toxin inh -2, CHX counter -5, NS1 inh -8%, FBPA Giardia inh 5% and LmPK inh -4%.
For Cc1ccc(C(=O)NC(C(=O)NC2CCCC2)c2ccccc2)cc1 (stereo not drawn) the results were Shiga toxin inh -1, CHX counter -3, NS1 inh 17%, FBPA Giardia inh -6% and LmPK inh 3%.
For Cc1ccc(-c2nc3ccccc3c(=O)n2-c2c(C)n(C)n(-c3ccccc3)c2=O)cc1 the results were Shiga toxin inh 13, CHX counter -1, NS1 inh 1%, FBPA Giardia inh 7% and LmPK inh -1%.
Screening N/C(=N\OC(=O)CC1CCCCC1)c1cccnc1 returned Shiga toxin inh 14, CHX counter 27*, NS1 inh 0%, FBPA Giardia inh 3% and LmPK inh -8%.
Screening [O-][n+]1ccccc1SC/C=C/c1ccccc1 returned Shiga toxin inh 96*, CHX counter 25*, FBPA Giardia inh 7% and LmPK inh 5%.
Cc1csc(NC(=O)c2ccc(S(=O)(=O)N3CCCC3)cc2)n1 was read as Shiga toxin inh 39, CHX counter 17*, NS1 inh -2%, FBPA Giardia inh -3% and LmPK inh 1%.
O=C(/C=C/c1ccc(Cl)cc1Cl)NC(=S)Nc1ccccn1 was read as Shiga toxin inh 86*, CHX counter 38*, NS1 inh -4%, FBPA Giardia inh 7% and LmPK inh -1%.

Screens deposited in PubChem by National Center for Advancing Translational Sciences (NCATS).
